Drawing on PubChem BioAssay (Tox21), this text covers Potency and outcome for eight compounds.

Where “and” joins values, the source holds several entries; their conditions need not be identical. Identical values can stand only once. Records with an inconclusive call do not appear. A structure can be active in one record and inactive in another. Calls of active or inactive are those of the source. Unless noted, calls follow the shape of the dose curve; as a rule, active = well fitted curve in the direction sought with a large enough effect in the repeat runs; inconclusive = weak or mixed curves; inactive = no such curve, though single readings can be large; an effect the other way counts as inactive or inconclusive.

In assay [1] the target is Estrogen receptor beta (Homo sapiens) (UniProt Q92731). In words: qHTS assay to identify small molecule agonists of the estrogen receptor beta (ER-beta) signaling pathway (AID 1259377; active = well fitted activation curve with a large enough effect in the signal ratio in the repeat runs, not every such curve was filed as active; the % refers to the signal ratio). Summed up:
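Reporter cells (HEK293T, ER-beta-UAS-bla) receive compounds or DMSO after a 6 hr pre-incubation. They then incubate 16 hr at 37C/5% CO2, and fluorescence from LiveBLAzer B/G substrate is measured after 2 hours at room temperature.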
On the technique in general: qHTS replaces the single test concentration by a dilution series.

Assay [2] shares this target. In words: qHTS assay to identify small molecule antagonists of the estrogen receptor beta (ER-beta) signaling pathway (AID 1259378; active = well fitted inhibition curve with a large enough effect in the signal ratio in the repeat runs, not every such curve was filed as active; the % refers to the signal ratio; also: potency is read from the fitted curve at half-maximal effect). Summed up: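 ER-beta-UAS-bla HEK293T cells in 2% charcoal-stripped FBS medium treated with compound plus 1nM final 17-beta-estradiol for 16 hr at 37C. Beta-lactamase reporter read by FRET substrate fluorescence after 2 hours at room temperature.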

Assay [3] is described as follows: qHTS assay to identify small molecule agonists of the androgen receptor (AR) signaling pathway in the presence of an antagonist - cell viability counter screen (AID 1259379).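 Also: MDA-kb2 human breast cancer cells carrying an MMTV luciferase reporter; series mostly up to about 92 µM; nearly all actives have a fitted effect of over 25% in size.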 Summed up:
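MDA-kb2 viability measured by CellTiter-Fluor fluorescence in the same wells as the luciferase signal; nilutamide 3.0uM final; 15-point compound titration; 16 hr at 37C.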

Assay [4] can be described thus: qHTS assay to identify small molecule agonists of the estrogen receptor beta (ER-beta) signaling pathway - cell viability counter screen (AID 1259380). Also: nearly all actives have a fitted effect of over 30% in size. Also: potency is read from the fitted curve at half-maximal effect. Summed up: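 Measured: luminescence from CellTiter-Glo after 30 min at room temperature, added to wells already read for the LiveBLAzer FRET reporter (2 hr substrate); ER-beta-UAS-bla HEK293T cells had 16 hr compound treatment at 37C, 5% CO2.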

Assay [5] can be described thus: qHTS assay to identify small molecule antagonists of the estrogen receptor beta (ER-beta) signaling pathway - cell viability counter screen (AID 1259382). Also: nearly all actives have a fitted effect of over 55% in size. Also: potency is read from the fitted curve at half-maximal effect. Summed up:
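Readout: luminescence, CellTiter-Glo, same wells as bla assay. System: ER-beta-UAS-bla GripTite HEK293T, 2% charcoal-stripped FBS. Exposure: compounds plus 1nM 17-beta-estradiol, 16 hr, 37C.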

The target in assay [6] is Estrogen receptor (Homo sapiens) (UniProt P03372). In words: qHTS assay to identify small molecule agonists of the estrogen receptor alpha (ER-alpha) signaling pathway in the presence of an antagonist (AID 1259383; calls by dose curve; also: nearly all actives have a fitted effect of over 15% in size; also: potency is read from the fitted curve at half-maximal effect; as to activation: top concentration of the series differs between compounds). Summed up: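 Quantitative HTS confirmation: compounds titrated at 15 concentrations onto estrogen-deprived VM7Luc4E2 cells carrying a four-ERE luciferase construct, with ICI-182,780 present at 10.0nM final. Signal is luminescence after 22hr exposure.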
Chain of Estrogen receptor (Homo sapiens) (P03372 whole entry, looked up): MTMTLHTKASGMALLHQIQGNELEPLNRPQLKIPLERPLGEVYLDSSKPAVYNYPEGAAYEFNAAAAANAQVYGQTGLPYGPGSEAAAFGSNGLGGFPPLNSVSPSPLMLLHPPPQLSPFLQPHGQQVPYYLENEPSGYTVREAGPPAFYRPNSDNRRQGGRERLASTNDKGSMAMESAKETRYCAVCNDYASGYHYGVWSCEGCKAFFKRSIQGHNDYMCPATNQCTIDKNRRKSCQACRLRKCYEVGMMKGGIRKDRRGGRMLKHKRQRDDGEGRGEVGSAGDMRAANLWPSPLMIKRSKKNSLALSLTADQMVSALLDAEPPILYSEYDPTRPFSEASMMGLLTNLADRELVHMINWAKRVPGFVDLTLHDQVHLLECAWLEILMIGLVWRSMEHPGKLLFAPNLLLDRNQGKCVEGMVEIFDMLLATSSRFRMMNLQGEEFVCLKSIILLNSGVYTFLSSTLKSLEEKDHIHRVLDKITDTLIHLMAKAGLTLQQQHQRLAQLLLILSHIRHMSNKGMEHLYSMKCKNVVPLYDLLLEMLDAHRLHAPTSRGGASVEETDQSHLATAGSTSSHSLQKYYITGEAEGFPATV

The nature of assay [7]: qHTS assay to identify small molecule agonists or antagonists of the thyroid stimulating hormone receptor (TSHR) signaling pathway - wild type cell line counter screen (AID 1259384; calls by dose curve). Summed up: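 Wild-type Hek293 cells, 800/well, 18 h at 37C, then compound with Ro20-1724 for 30 min RT. cAMP by HTRF (cAMP-d2/anti-cAMP cryptate), 1 h RT, fluorescence read. 15 concentrations, triplicates.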

Assay [8] deals with Thyrotropin receptor (Homo sapiens) (UniProt P16473). In words: qHTS assay to identify small molecule antagonists of the thyroid stimulating hormone receptor (TSHR) signaling pathway (AID 1259385; calls by dose curve; also: nearly all actives have a fitted effect of over 20% in size). Summed up:
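TSHR-HEK293 cells (800/well) plated 18 h, then compounds with Ro20-1724 and TSH at 1.5 ng/mL final, 30 min at room temperature. cAMP quantified by HTRF (cAMP-d2/anti-cAMP-cryptate, 1 h); 15 concentrations in triplicate.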

Assay [9] concerns the target Progesterone receptor (Homo sapiens) (UniProt P06401). In words: qHTS assay to identify small molecule agonists of the progesterone receptor (PR) signaling pathway (AID 1346784; calls by dose curve; also: nearly all actives have a fitted effect of over 30% in size). Summed up: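 Reporter assay, GripTite PR-UAS-bla HEK 293T cells: 16 hr exposure to DMSO-dissolved compounds at 37C, 5% CO2, in steroid-depleted (2% charcoal-stripped FBS) medium; beta-lactamase measured by FRET fluorescence.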

Assay [10] can be described thus: qHTS assay to identify small molecule antagonists of the progesterone receptor (PR) signaling pathway - cell viability counter screen (AID 1346798). Also: series mostly up to about 92 µM; nearly all actives have a fitted effect of over 50% in size. Summed up:
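In the same plates used for the beta-lactamase readout, cell viability of compound- and R5020-treated PR-UAS-bla HEK293T cells (16 hr, 37C) was assessed by CellTiter-Glo luminescence.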

Assay [11] is described as follows: qHTS assay to identify small molecule antagonists of the TGF-beta/Smad signaling pathway - cell viability counter screen (AID 1346824). Also: nearly all actives have a fitted effect of over 50% in size. Summed up:
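SBE-bla HEK 293T cells, incubated overnight, then compound plus 0.25 ng/mL TGF-beta1 (stock added) for 5 hr at 37 C. Viability was read in the same wells by CellTiter-Glo luminescence after 30 min at room temperature.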

The nature of assay [12]: qHTS assay to identify small molecule agonists of the TGF-beta/Smad signaling pathway - cell viability counter screen (AID 1346829). Also: top concentration of the series differs between compounds; nearly all actives have a fitted effect of over 45% in size. Summed up: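 Compound-treated SBE-bla HEK 293T cells (5 hr, 37 C) were assessed for viability with CellTiter-Glo in parallel with the reporter read.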
Assay [13] in a line: qHTS assay to identify small molecule agonists of the TGF-beta/Smad signaling pathway (AID 1346859; active = well fitted activation curve with a large enough effect in the signal ratio in the repeat runs, not every such curve was filed as active; the % refers to the signal ratio; also: series mostly up to about 77 µM). Summed up: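 Screening used HEK 293T SBE-bla cells at 4,000/well. Test agents: 5 hr, 37 C. Detection: FRET substrate, 2 hr RT, then excitation 405 nm with emissions at 460 and 530 nm.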
In assay [14] the target is Thyrotropin-releasing hormone receptor (Homo sapiens) (UniProt P34981). In words: qHTS assay to identify small molecule antagonists of the thyrotropin-releasing hormone receptor (TRHR) signaling pathway (AID 1346877; active = well fitted inhibition curve with a large enough effect in the repeat runs, not every such curve was filed as active; also: series mostly up to about 51 µM). Summed up:
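Overnight-plated (18 h, 37 °C) HEK293 cells expressing TRHR were dye-loaded 2 h, treated with compound, then stimulated with TRH at 1 nM final. Fluorescence intensity was captured every second for 3 min.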

For assay [15] the target is unchanged. In words: qHTS assay to identify small molecule agonists of the thyrotropin-releasing hormone receptor (TRHR) signaling pathway (AID 1346891; calls by dose curve; also: series mostly up to about 58 µM). Summed up: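 Readout was intracellular calcium fluorescence in TRHR-Hek293 cells. Cells were incubated 18 h, dye-loaded 2 h at 37 °C, and treated with compound in agonist mode.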
Assay [16] in a line: Human pregnane X receptor (PXR) small molecule agonists, qHTS cell viability counter screen (AID 1346977). Also: nearly all actives have a fitted effect of over 50% in size. Also: potency is read from the fitted curve at half-maximal effect. Summed up: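 In each well, the PXR reporter HepG2 line was checked for viability: CellTiter-Fluor reagent added 23hr post-dosing, fluorescence read after 1hr incubation at 37C.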
The target in assay [17] is Progesterone receptor (Homo sapiens) (UniProt P06401). In words: qHTS assay to identify small molecule antagonists of the progesterone receptor (PR) signaling pathway (AID 1346795; active = well fitted inhibition curve with a large enough effect in the signal ratio in the repeat runs, not every such curve was filed as active; the % refers to the signal ratio; also: potency is read from the fitted curve at half-maximal effect). Summed up:
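Stimulus R5020 at 1 nM final; cells HEK293T PR-UAS-bla; medium with 2% charcoal-stripped FBS; compound exposure 16 hr at 37C, 5% CO2; detection by FRET beta-lactamase substrate, 2 hr, room temperature.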

Assay [18] can be described thus: qHTS assay to identify small molecule agonists of the progesterone receptor (PR) signaling pathway - cell viability counter screen (AID 1346799; calls by dose curve; also: nearly all actives have a fitted effect of over 45% in size). Summed up: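 Multiplexed viability read: CellTiter-Glo luminescence, 30 min RT, following LiveBLAzer FRET measurement on PR-UAS-bla HEK293T cells exposed to compounds 16 hr.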
Assay [19] can be described thus: qHTS assay to identify small molecule agonists of the estrogen receptor alpha (ER-alpha) signaling pathway in the presence of an antagonist - cell viability counter screen (AID 1259386).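 Also: cells exposed to compounds for 22 h at 37 °C before the viability read; nearly all actives have a fitted effect of over 30% in size.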 Also: potency is read from the fitted curve at half-maximal effect. Summed up:
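The test measures whether compounds kill ER-alpha reporter cells (VM7Luc4E2) under antagonist co-treatment (ICI-182,780, 10.0nM). Fluorescence from CellTiter-Fluor is read after a 22hr exposure.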

Assay [20] has as its target Androgen receptor (Homo sapiens) (UniProt P10275). In words: qHTS assay to identify small molecule agonists of the androgen receptor (AR) signaling pathway in the presence of an antagonist (AID 1259381; calls by dose curve; also: nearly all actives have a fitted effect of over 15% in size). Summed up: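 Luminescent ONE-Glo read, 30min at room temperature, follows 16hr compound exposure (15 concentrations) of MDA-kb2 cells at 37C, 0% CO2, with nilutamide added at 3.0uM final.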

Chain of Estrogen receptor beta (Homo sapiens) (Q92731 whole entry, looked up): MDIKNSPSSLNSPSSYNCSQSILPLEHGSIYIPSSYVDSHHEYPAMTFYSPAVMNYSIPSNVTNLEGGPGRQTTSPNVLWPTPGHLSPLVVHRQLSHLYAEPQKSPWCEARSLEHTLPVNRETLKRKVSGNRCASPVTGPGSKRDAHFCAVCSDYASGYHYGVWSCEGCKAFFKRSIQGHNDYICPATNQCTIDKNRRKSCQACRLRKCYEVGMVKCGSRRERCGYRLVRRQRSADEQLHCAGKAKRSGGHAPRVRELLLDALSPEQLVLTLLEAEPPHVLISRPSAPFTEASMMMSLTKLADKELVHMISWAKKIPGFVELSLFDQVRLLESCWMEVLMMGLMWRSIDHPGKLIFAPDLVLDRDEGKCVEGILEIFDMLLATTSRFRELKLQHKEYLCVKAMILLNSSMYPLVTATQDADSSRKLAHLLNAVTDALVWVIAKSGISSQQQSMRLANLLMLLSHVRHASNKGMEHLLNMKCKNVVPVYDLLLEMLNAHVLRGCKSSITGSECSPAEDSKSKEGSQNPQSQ
Chain of Thyrotropin-releasing hormone receptor (Homo sapiens) (P34981 whole entry, looked up): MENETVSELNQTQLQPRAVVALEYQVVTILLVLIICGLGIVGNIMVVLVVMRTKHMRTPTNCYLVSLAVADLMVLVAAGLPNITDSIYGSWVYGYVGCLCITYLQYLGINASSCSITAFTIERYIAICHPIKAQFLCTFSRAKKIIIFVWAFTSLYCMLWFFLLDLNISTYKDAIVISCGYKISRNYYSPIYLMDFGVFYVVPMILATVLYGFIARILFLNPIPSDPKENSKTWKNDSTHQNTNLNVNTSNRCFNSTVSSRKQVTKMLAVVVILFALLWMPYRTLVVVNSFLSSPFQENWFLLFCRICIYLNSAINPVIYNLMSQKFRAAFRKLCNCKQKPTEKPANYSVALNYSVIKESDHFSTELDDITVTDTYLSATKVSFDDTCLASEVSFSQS
Chain of Thyrotropin receptor (Homo sapiens) (P16473 whole entry, looked up): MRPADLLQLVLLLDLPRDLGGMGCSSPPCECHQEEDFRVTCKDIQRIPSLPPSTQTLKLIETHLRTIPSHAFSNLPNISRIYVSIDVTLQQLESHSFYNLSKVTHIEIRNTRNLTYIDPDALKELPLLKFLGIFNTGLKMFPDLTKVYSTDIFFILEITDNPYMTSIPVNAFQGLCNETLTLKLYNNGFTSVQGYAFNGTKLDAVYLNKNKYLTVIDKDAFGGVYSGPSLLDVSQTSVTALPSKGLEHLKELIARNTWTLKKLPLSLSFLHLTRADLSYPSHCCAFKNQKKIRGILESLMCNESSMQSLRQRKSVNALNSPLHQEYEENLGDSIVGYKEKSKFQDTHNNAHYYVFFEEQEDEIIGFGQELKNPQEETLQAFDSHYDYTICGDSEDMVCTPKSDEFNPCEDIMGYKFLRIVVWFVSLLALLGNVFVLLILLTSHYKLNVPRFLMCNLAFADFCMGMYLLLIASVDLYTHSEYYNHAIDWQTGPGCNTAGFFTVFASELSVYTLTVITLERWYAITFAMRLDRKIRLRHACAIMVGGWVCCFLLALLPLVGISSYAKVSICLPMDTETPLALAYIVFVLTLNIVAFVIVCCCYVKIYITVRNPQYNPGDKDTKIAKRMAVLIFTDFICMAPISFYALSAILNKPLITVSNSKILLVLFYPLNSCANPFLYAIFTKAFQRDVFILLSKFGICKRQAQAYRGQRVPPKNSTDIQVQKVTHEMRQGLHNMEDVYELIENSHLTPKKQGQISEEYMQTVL
Chain of Progesterone receptor (Homo sapiens) (P06401 whole entry, looked up): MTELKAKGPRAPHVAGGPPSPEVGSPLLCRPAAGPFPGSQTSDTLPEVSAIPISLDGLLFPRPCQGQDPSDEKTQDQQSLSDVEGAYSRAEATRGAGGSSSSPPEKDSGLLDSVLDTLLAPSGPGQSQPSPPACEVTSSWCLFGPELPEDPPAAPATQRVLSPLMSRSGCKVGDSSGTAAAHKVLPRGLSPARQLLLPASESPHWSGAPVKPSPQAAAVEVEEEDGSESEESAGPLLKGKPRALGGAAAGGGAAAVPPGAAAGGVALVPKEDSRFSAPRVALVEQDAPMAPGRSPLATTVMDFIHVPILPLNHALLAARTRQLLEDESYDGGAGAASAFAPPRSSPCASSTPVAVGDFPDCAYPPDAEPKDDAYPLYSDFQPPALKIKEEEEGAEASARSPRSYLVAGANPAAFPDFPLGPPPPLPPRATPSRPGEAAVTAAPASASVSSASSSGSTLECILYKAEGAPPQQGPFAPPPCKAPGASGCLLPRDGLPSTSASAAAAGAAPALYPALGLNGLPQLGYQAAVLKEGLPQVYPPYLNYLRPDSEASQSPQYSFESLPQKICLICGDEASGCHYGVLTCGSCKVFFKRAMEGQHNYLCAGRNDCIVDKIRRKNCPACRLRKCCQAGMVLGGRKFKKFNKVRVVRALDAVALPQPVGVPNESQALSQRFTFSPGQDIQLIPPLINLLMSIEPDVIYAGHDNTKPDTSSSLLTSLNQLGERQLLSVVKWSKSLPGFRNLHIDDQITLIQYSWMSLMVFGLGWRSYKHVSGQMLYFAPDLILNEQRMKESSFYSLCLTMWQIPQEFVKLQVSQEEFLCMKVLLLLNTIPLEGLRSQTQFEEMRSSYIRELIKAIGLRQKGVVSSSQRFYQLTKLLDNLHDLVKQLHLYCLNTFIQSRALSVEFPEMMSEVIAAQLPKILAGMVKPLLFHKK
Chain of Androgen receptor (Homo sapiens) (P10275 whole entry, looked up): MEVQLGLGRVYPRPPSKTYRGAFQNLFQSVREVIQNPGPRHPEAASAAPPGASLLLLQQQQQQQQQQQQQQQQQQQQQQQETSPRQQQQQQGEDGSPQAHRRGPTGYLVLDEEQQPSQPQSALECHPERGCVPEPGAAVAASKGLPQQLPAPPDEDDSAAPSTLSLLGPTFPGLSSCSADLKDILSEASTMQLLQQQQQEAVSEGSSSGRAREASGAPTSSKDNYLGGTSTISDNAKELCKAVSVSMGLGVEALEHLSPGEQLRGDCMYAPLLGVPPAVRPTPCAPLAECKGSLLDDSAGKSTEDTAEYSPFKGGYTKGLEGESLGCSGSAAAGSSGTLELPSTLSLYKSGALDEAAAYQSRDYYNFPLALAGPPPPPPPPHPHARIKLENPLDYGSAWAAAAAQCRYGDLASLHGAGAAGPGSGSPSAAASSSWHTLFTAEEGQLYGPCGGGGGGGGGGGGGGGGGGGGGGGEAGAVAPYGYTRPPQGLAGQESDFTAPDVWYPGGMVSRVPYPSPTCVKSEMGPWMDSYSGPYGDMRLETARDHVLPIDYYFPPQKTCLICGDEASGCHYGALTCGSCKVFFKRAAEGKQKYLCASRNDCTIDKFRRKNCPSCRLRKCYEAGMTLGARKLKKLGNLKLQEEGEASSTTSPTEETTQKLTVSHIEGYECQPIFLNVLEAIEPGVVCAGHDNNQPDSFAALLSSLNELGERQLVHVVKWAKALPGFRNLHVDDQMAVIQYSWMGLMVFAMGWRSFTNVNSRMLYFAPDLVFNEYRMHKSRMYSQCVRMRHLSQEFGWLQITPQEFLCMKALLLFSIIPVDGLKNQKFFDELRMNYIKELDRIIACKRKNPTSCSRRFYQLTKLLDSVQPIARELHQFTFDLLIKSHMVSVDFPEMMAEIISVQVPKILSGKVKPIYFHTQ

As for `c1ccc(P(c2ccccc2)c2ccccc2)cc1`, the Potency result in assay [1], in assay [2], in [3], in assay [4], in assay [5] and in assay [6] was “inactive” in each case. For the same compound, the Potency entry in assay [9], in [10], in assay [11], in assay [12], in assay [14] and in assay [15] was “inactive” throughout. In addition, the Potency entry in assay [16] was “inactive”. The compound was called inactive in assay [7], in [8] and in assay [13].

With `N[C@@H](Cc1ccc(N(CCCl)CCCl)cc1)C(=O)O`, the Potency entry in assay [1], in assay [2], in assay [3], in assay [4], in [9] and in assay [17] was “inactive” each time. In addition, the Potency entry in assay [10], in [18], in assay [11], in assay [12], in assay [14] and in assay [15] was “inactive” each time. In [16], the Potency result is “inactive”. For the same compound, the call in assay [7] and in [8] was inactive.

With `CCC(C)(c1ccc(O)cc1)c1ccc(O)cc1`, the Potency result in assay [1], in assay [3], in [4], in assay [19], in assay [9] and in assay [11] was “inactive” each time. Also, the Potency result in [12], in assay [14], in assay [15] and in assay [16] was “inactive” in each case. Also, the Potency is 243 nM (active) in assay [2]; 9.68 µM (active) and 8.63 µM (active) in [6]; 4.32 µM (active) in assay [17]. Also, the outcome in [7], in [8] and in [13] was inactive.

On to `NC(=S)Nc1ccccc1`, for which the Potency result in assay [1], in [2], in assay [6], in assay [19], in [9] and in [17] was “inactive” in each case. Besides, the Potency result in assay [10], in assay [18], in assay [12], in [14], in assay [15] and in assay [16] was “inactive” throughout. In addition, the Potency in [4] is 44 µM (active) and inactive; in [5], 27.8 µM (active) and inactive. For the same compound, the compound was classed as inactive in [7], in [8] and in assay [13].

For `Nc1ccncc1`, the Potency result in assay [1], in [2], in assay [3], in assay [4], in [20] and in assay [5] was “inactive” throughout. The Potency entry in assay [6], in [9], in assay [17], in [10], in [11] and in [12] was “inactive” throughout. Further, the Potency entry in [14], in [15] and in assay [16] was “inactive” throughout. The call in assay [7] and in assay [8] was inactive.

As for `C#CCOS(=O)OC1CCCCC1Oc1ccc(C(C)(C)C)cc1` (stereo not drawn), the Potency result in [1], in assay [5], in assay [6], in assay [9], in assay [10] and in assay [11] was “inactive” each time. Moreover, the Potency entry in [12], in [14] and in assay [15] was “inactive” each time. For the same compound, the Potency in [2] is 5.45 µM (active) and 4.86 µM (active); in [4] it was 27.3 µM (active); in assay [19] it was 30.7 µM (active) and 48.6 µM (active); in assay [16] it was 7.08 µM (active) and 7.7 µM (active). In addition, the result in assay [7], in assay [8] and in [13] was inactive.

Consider `O=S(=O)(Oc1ccc(Cl)cc1)c1ccc(Cl)cc1`, for which the Potency result in [1], in assay [2], in [4], in assay [5], in assay [6] and in assay [19] was “inactive” throughout. Moreover, the Potency result in assay [9], in assay [10], in [18], in assay [12], in assay [14] and in [15] was “inactive” each time. For the same compound, the Potency entry in assay [16] is “inactive”. In addition, the call in assay [7] was inactive. Besides, the Potency in [17] was 17.5 µM (active) and 17.2 µM (active).

On to `CCC(C)(C)c1ccc(O)cc1`, for which the Potency entry in assay [2], in assay [3], in assay [4], in assay [5], in [6] and in assay [19] was “inactive” throughout. The Potency entry in [9], in [17], in [10], in assay [18], in assay [12] and in assay [14] was “inactive” each time. The Potency entry in [15] and in assay [16] was “inactive” each time. Besides, the compound was called inactive in assay [7] and in [8].
